The text below walks through data of PubChem BioAssay AID504848 (National Center for Advancing Translational Sciences (NCATS), 2011).

About 1,400 (61%) of roughly 2,300 compounds were called active. Inconclusive results (about 29%) are left out. The set was probably picked from earlier hits. The list shows a part of the results. Unmarked numbers belong to inactive results. Calls follow the shape of the dose curve; as a rule, active = well fitted inhibition curve with a large enough effect; inconclusive = small, poorly fitted or top-dose-only effect, or effect the other way; inactive = no such curve, though single readings can be large or run the other way.
% is scaled to controls: 0 for no effect and ±100 for the full control effect; potency is read from the fitted curve at half-maximal effect.

A short description of this assay: Confirmation screen for delayed death inhibitors of the malarial parasite plastid, 96 hour incubation. Also: nearly all actives have a fitted effect of over 60% in size. The note with it: P. falciparum luciferase growth in erythrocytes; series mostly up to 28.7 µM; activity change, negative = inhibition: at the top concentration. The method in brief: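 Two-generation (96 h, 37 C) exposure of P. falciparum carrying an integrated firefly luciferase reporter in erythrocytes, 0.1% parasitemia and 2% hematocrit final, Albumax-supplemented RPMI. Luminescence decrease measures growth inhibition.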
As for `Cc1ccccc1-n1nc2c(c1NC(=O)C1CCCC1)CS(=O)(=O)C2`, the “activity change, negative = inhibition” value is -10.9%.

As to `O=C(N/N=C/C(Cl)=C\c1ccccc1)c1cccs1`, the Potency is 4.47 µM (active).

`O=C(NNc1c2ccccc2nc2ccccc12)C(O)c1ccccc1` (stereo not given): the Potency is 10 µM (active).

Take `OC(c1cc(C(F)(F)F)nc2c(Cl)cc(Cl)cc12)C1CCCCN1` (stereo not given): the Potency is 0.0224 µM (active).

As for `COc1cc(C(C)=O)ccc1OCC(O)CN1CCN(c2cc(C)cc(C)c2)CC1` (stereo not given), the Potency is 14.1 µM (active).

On to `Nc1cc[n+](CC(=O)c2ccc3c(c2)OCCO3)cc1`, for which the Potency was 4.47 µM (active).

For the molecule `CC(=O)NC(=O)COC(=O)/C=C/c1c(C)nn(Cc2c(Cl)cccc2Cl)c1Cl`, the “activity change, negative = inhibition” value was -64.7%.

On to `COc1cc(CN2CCN(S(=O)(=O)c3ccccc3)CC2)cc(OC)c1OC`, for which the Potency is 2.24 µM (active).

For `CCN(CC)C(=O)CSc1nc(COc2ccccc2)nc2ccccc12`, the Potency is 11.2 µM (active).

Consider `CCCN1C(=O)c2ccccc2NC1c1ccc(OC)cc1O` (stereo not given), for which the Potency was 11.2 µM (active).

On to `NC(=O)COc1ccc(NC(=O)CC23CC4CC(CC(C4)C2)C3)cc1`, for which the Potency was 11.2 µM (active).

As for `COc1ccccc1/C=C/C(=O)c1ccccc1`, the Potency is 14.1 µM (active).

Consider `O=C(COc1ccccc1)N1c2ccccc2Sc2ccccc21`, for which the Potency is 11.2 µM (active).

Regarding `COc1ccc(NC(=O)C#Cc2ccccc2)cc1`, the Potency is 7.94 µM (active).

For `CSC1=NC(C)(C)C=C(/C=C/c2ccc(Cl)cc2Cl)N1`, the Potency was 1.78 µM (active).

With `O=C(Nc1ccc(N2CCOCC2)c(Cl)c1)c1cc2ccccc2o1`, the Potency is 2.82 µM (active).

On to `Brc1c(CSc2nc3ccccc3s2)nc2ncccn12`, for which the Potency was 6.31 µM (active).

With `Cn1nnnc1Sc1ncnc2scc(-c3ccc[nH]3)c12`, the Potency was 11.2 µM (active).

Turning to `CC(=O)Nc1cccc(Oc2ncnc3scc(-c4ccc(C(C)C)cc4)c23)c1`, the Potency was 6.31 µM (active).

Turning to `Cc1cccc(N(Cc2ccccc2)C(=O)CN2C(=O)NC3(CCCCC3C)C2=O)c1` (stereo not given), the Potency is 11.2 µM (active).

For the molecule `CO[C@H](C(=O)[C@@H](O)[C@@H](C)O)C1Cc2cc3cc(O[C@H]4C[C@@H](O[C@H]5C[C@@H](O)[C@H](O)[C@@H](C)O5)[C@@H](O)[C@@H](C)O4)c(C)c(O)c3c(O)c2C(=O)[C@H]1O[C@H]1C[C@@H](O[C@H]2C[C@@H](O[C@H]3C[C@](C)(O)[C@H](O)[C@@H](C)O3)[C@H](O)[C@@H](C)O2)[C@H](O)[C@@H](C)O1` (stereo not given in full), the Potency was 0.562 µM (active).

As to `O=C1CN(C(=O)c2ccc(Cl)c(S(=O)(=O)N3CCc4ccccc43)c2)c2ccccc2N1`, the Potency was 12.6 µM (active).

As to `Cc1ccc2c(c1)c1c3n2CCN(C(=O)CCl)C3CCC1` (stereo not given), the Potency was 14.1 µM (active).

As for `O=C(O)CCCN1C(=O)/C(=C\C(Cl)=C\c2ccccc2)SC1=S`, the Potency is 5.01 µM (active).

For the molecule `COc1cc(CNc2cccc(C(=O)O)c2)cc(Br)c1OCC(=O)NC(C)(C)C`, the Potency is 12.6 µM (active).

On to `Cc1c(CN2CCC(CO)(CCOc3ccccc3)CC2)[nH]c2ccc(Cl)cc12`, for which the Potency is 5.62 µM (active).

Consider `COc1ccccc1NS(=O)(=O)c1ccc2oc(SCc3ccc(C#N)cc3)nc2c1`, for which the Potency was 12.6 µM (active).

Take `COc1ccc2nc3sc(C(=O)NCCN4CCc5ccccc5C4)cc3cc2c1`: the Potency was 2.24 µM (active).

For `CCCCNc1nc2sc3c(c2c(=O)n1-c1cccc(Cl)c1)CCN(C)C3`, the Potency is 1.26 µM (active).

For the molecule `COc1ccc2[nH]cc(CCCN3C(=O)c4ccccc4C3=O)c2c1`, the “activity change, negative = inhibition” value was -25.7%.

Turning to `Nc1nonc1-n1nnc(C(=O)N/N=C/c2ccc(Cl)cc2)c1-c1ccc2c(c1)OCO2`, the Potency is 0.0316 µM (active).

On to `Cc1coc2cc3oc(=O)c(CCC(=O)NCCCn4ccnc4)c(C)c3cc12`, for which the Potency is 12.6 µM (active).

On to `Cc1ccc(-c2csc3nc[nH]c(=O)c23)cc1`, for which the “activity change, negative = inhibition” value is -26.9%.

With `O=[N+]([O-])c1cncc([N+](=O)[O-])c1Nc1cccc(O)c1`, the Potency is 12.6 µM (active).

As to `NC(=O)C1CCN(CC(=O)Nc2cccc(C(=O)Nc3cccc(C(F)(F)F)c3)c2)CC1`, the Potency is 1.12 µM (active).

In the case of `COCCn1c(SC(C)C(=O)Nc2ncc(Cl)cc2Cl)nc2ccccc21` (stereo not given), the Potency is 15.8 µM (active).

With `N=C(N)c1ccc(/C=C/c2ccc(C(=N)N)cc2O)cc1`, the Potency is 0.251 µM (active).

On to `COc1ccc(-c2cc(C(=O)N/N=C/c3ccc4c(c3)OCO4)c3ccccc3n2)c(OC)c1`, for which the Potency was 11.2 µM (active).

Take `Cc1cccc(-c2c(NC(=O)c3ccco3)oc3ccc(Cl)cc3c2=O)c1`: the “activity change, negative = inhibition” value was -13.7%.

With `COc1ccc(S(=O)(=O)N/N=C(/C)c2ccco2)cc1`, the “activity change, negative = inhibition” value was -15.7%.

On to `CCn1c2ccccc2c2cc(/C=N/n3cn[nH]c3=S)ccc21`, for which the Potency is 6.31 µM (active).

Consider `CC(C)(C)c1ccc(C(O)CCCN2CCC(C(O)(c3ccccc3)c3ccccc3)CC2)cc1` (stereo not given), for which the Potency is 11.2 µM (active).

On to `CC(=O)/C=C/c1ccccc1Oc1c(F)c(F)nc(F)c1F`, for which the Potency is 3.16 µM (active).

For the molecule `CC(=O)Nc1sc2c(c1-c1nc3ccccc3s1)CCN(C(C)C)C2`, the Potency was 0.316 µM (active).

Take `COc1ccc(CN(C(=O)/C=C/C(=O)c2ccc(OC)cc2O)C(C(=O)NC2CCCCC2)c2ccncc2)cc1` (stereo not given): the Potency was 6.31 µM (active).

Take `Cc1cccc(-n2ncc3c2CCCC3NC(=O)C2=CC(=O)CC(C)(C)O2)c1C` (stereo not given): the Potency was 12.6 µM (active).

`CCOc1ccc(CN2CCN(Cc3ccc4cc(F)ccc4n3)CC2CCO)cc1` (stereo not given): the Potency is 14.1 µM (active).

With `O=C1CSC(c2cccnc2)N1CCc1ccccn1` (stereo not given), the “activity change, negative = inhibition” value is 3.07%.

Turning to `Cc1cc2nsnc2c(S(=O)(=O)N2CCN(C)CC2)c1C`, the “activity change, negative = inhibition” value was 27.1%.

Consider `CCc1nc(SCC(=O)Nc2ccc(N(C)C)cc2)n[nH]1`, for which the Potency is 2.82 µM (active).

As to `Cc1ccccc1C1c2[nH]c3ccccc3c2CCN1Cc1cccn1-c1ncccn1` (stereo not given), the Potency is 14.1 µM (active).

Consider `Nc1nc(SCC(=O)NCC2CCCO2)[nH]c(=O)c1NC(=O)c1ccc(F)c(F)c1` (stereo not given), for which the Potency was 7.94 µM (active).

As for `Cc1ccc(C)c(/C=C/C(=O)c2ccccc(=O)c2O)c1`, the Potency was 11.2 µM (active).

Consider `COc1ccc(C(=O)NCC(=O)N/N=C/c2ccc([N+](=O)[O-])s2)cc1OC`, for which the Potency was 6.31 µM (active).

With `O=C1NC(=Nc2ccccc2)S/C1=C\c1ccccc1`, the Potency was 11.2 µM (active).

With `O=C(CCl)Nc1cn(-c2ccccc2)nc1-c1ccccc1`, the Potency is 11.2 µM (active).

For the molecule `COc1cccc(COC(=O)C2CC(=O)N(Cc3ccco3)C2)c1OC` (stereo not given), the “activity change, negative = inhibition” value was -10.9%.

For the molecule `O=C(O)CCn1c(-c2ccccc2)cc2c1CCCC2=O`, the “activity change, negative = inhibition” value is -11.5%.

Take `COc1ccc(NC(=O)CSc2ccc(-c3ccco3)nn2)c(OC)c1`: the Potency was 11.2 µM (active).

For the molecule `O=S(=O)(c1ccc(OCC(O)CN2CCN(c3ccc(F)cc3)CC2)cc1)N1CCOCC1` (stereo not given), the Potency was 12.6 µM (active).

In the case of `Cc1ccc(NC(=O)/C(=C\c2ccc([N+](=O)[O-])cc2)NC(=O)c2ccccc2)cc1`, the Potency was 2.82 µM (active).

For `C[C@@H]1c2cccc(O)c2C(O)=C2C(=O)[C@@]3(O)C(O)=C(C(N)=O)C(=O)[C@@H](N(C)C)[C@@H]3[C@@H](O)[C@@H]21`, the Potency is 2.51 µM (active).

As for `CCc1c(C(=O)NCCc2cccc(C)c2)[nH]c(C)c1C(C)=O`, the Potency was 12.6 µM (active).

As for `Cc1ccc(/C=N/NC(=O)CSc2nc3ccccc3c(=O)n2-c2ccccc2C)s1`, the Potency is 6.31 µM (active).

Turning to `CN(c1ccccc1)S(=O)(=O)c1nnc(NC(=O)COc2ccccc2F)s1`, the Potency was 12.6 µM (active).

For `COc1ccc(C(=S)N2CCN(c3ccccc3C)CC2)cc1`, the Potency is 12.6 µM (active).

In the case of `COc1cccc(NC(=O)CSc2ccc3nnc(CCNC(=O)c4ccccc4)n3n2)c1`, the “activity change, negative = inhibition” value is -98.6%.

With `CC(C)(C)Nc1nc(Cl)nc(NC2CCCCC2)n1`, the Potency is 12.6 µM (active).

In the case of `CCOC(=O)c1c(S(=O)(=O)NCC(=O)N2CCN(c3ccccc3OC)CC2)c(C)n(C)c1C`, the Potency is 12.6 µM (active).

`Cc1ccc(Cn2c(C)nc3c(c2=O)c2nc4ccccc4nc2n3Cc2ccco2)cc1`: the Potency is 5.01 µM (active).

Consider `CC(=O)O[C@H]1C(=O)[C@@]2(C)[C@H]([C@H](OC(=O)c3ccccc3)[C@]3(O)C[C@H](OC(=O)[C@H](O)[C@@H](NC(=O)c4ccccc4)c4ccccc4)C(C)=C1C3(C)C)[C@]1(OC(C)=O)CO[C@@H]1C[C@@H]2O`, for which the Potency was 0.501 µM (active).

Consider `O=C(CSc1c2c(nc3ccc(Cl)cc13)CCCC2)NCCCN1CCOCC1`, for which the Potency was 10 µM (active).

Turning to `CCO[C@H]1OC(C(=O)N2CCN(Cc3ccccc3)CC2)=C[C@@H](c2ccc(C(F)(F)F)cc2)[C@@H]1CCCO`, the Potency is 3.16 µM (active).

`Cc1ccc(S(=O)(=O)C2(C(=O)N3CCCCCC3)CC2)cc1`: the “activity change, negative = inhibition” value was -5.14%.

In the case of `O=C(CSc1nnc(NC(=O)c2ccccc2[N+](=O)[O-])s1)NCC1CCCO1` (stereo not given), the Potency is 14.1 µM (active).

On to `CCOC(=O)c1c(C)nc(C)c(C(=O)OCC)c1-c1ccc(Br)cc1`, for which the Potency was 11.2 µM (active).

Consider `COc1ccc(C)cc1S(=O)(=O)N1CCN(S(=O)(=O)c2cc(C(=O)O)ccc2C)CC1`, for which the Potency is 8.91 µM (active).

For the molecule `Cc1ccc2c(c1)N(CCC(=O)NCc1ccco1)C(=O)CO2`, the “activity change, negative = inhibition” value is -3.07%.

Take `Cn1c(SCC(=O)N2CCCCCC2)nc2c(c1=O)SCC2`: the Potency was 8.91 µM (active).

In the case of `Fc1ccc2nc(Nc3nc4c(F)cc(F)cc4s3)sc2c1`, the Potency was 10 µM (active).

Turning to `Cc1cccc(C)c1NC(=O)CCCn1nc(C)c2c(C)n(-c3ccccc3)nc2c1=O`, the Potency is 10 µM (active).

Consider `Cn1c(CCN2CCCCC2)nc2cc([N+](=O)[O-])ccc21`, for which the “activity change, negative = inhibition” value is -17.4%.

Take `Cc1cc(/C=C2/SC(=O)NC2=O)c(C)n1-c1ccc(N2CCOCC2)cc1`: the Potency was 12.6 µM (active).

As for `Fc1ccccc1C1c2[nH]c3ccccc3c2CCN1Cc1cccn1-c1ncccn1` (stereo not given), the Potency is 12.6 µM (active).

On to `CCN(CC)C(=O)COc1coc(CN2CCN(c3cccc(Cl)c3)CC2)cc1=O`, for which the Potency is 4.47 µM (active).

In the case of `COc1ccc(S(=O)(=O)N2CCC(C(=O)Nc3ccccc3N3CCCCC3)CC2)cc1OC`, the Potency is 7.94 µM (active).

For the molecule `COc1ccc(C(C)(C)C)cc1NC(=O)c1[nH]c(C)c(C(C)=O)c1C`, the Potency is 4.47 µM (active).

For the molecule `C(=N\N(c1ccccc1)c1ccccc1)/c1ccccn1`, the “activity change, negative = inhibition” value was -39.2%.

`Cc1nc(-c2ccc(S(=O)(=O)N3CCCN(CCc4ccccc4)CC3)s2)cs1`: the Potency was 3.55 µM (active).

Turning to `COc1ccc(NS(=O)(=O)c2cc(OCC(N)=O)c(C)cc2Cl)cc1`, the Potency is 5.01 µM (active).
